# From PubChem BioAssay
# Nrf2 activator = activates Nrf2 signaling | AREc32 ARE-luciferase reporter (MCF7-derived line), luminescence, 24 h | Potency, µM (top dose mostly 46.1 µM), without a hit: at the top dose activation, actives largely listed as activators | 410,000 compounds, 0.31% hits; further: potency means the concentration at half of the fitted maximal effect; % of control where 0% means no effect; nearly all actives have a fitted effect of over 65% in size
#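 AREc32 cells carrying an ARE-driven firefly luciferase reporter were seeded at 1000 cells/well in OPTI-MEM with 5% FBS, then exposed to compound for 24 hr at 37 deg C. Luminescence was read with Steady-Glo after 30 min at RT.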
# DRD3 antagonist = antagonists of human D3 dopamine receptor. D3R cells, DiscoveRx beta-arrestin luminescence, antagonist mode; hits give low values. max response, negative = inhibition, %. 360,000 compounds, 2.5% hits. AID 652054; in the data active means max response below about -50%; inconclusive means no clear call, values can overlap the other calls; further: on the % scale 0 is the no-effect control and ±100 the full control effect
# Target sequence (P35462 whole entry, looked up): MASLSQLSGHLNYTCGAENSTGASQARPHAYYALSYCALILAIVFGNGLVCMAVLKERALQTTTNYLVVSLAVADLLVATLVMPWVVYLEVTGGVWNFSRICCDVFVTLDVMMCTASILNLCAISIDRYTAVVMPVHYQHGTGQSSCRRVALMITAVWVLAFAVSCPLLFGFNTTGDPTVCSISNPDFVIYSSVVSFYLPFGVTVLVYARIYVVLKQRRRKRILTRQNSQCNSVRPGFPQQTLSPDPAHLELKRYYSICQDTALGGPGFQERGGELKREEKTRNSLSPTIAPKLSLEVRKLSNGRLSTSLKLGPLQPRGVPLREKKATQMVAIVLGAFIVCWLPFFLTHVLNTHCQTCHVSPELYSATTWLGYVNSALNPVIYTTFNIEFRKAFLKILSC
#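 Cells plated overnight at 1500 cells/well, then exposed to library compounds with dopamine controls for 90 minutes at 37 degrees C. DiscoveRx reagent added for 30–60 minutes at room temperature; luminescence read, quantitative HTS format.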
# D3 ag = D3 dopamine receptor (human) agonism. max activation, %. D3R DiscoveRx beta-arrestin cells, luminescence, 90 min. 410,000 compounds, 0.58% hits. AID 652048; in the data active means max activation above about 30%; further: 0% is about no effect
#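 Cells at 1500/well, incubated overnight, then treated with pinned compounds (dopamine as control) for 90 min at 37 degrees C. DiscoveRx reagent added for 30 - 60 minutes at room temperature; luminescence read.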
# Glioma ERSR ind = ER stress response induction in glioma; AID 602332; 420,000 compounds, 0.02% hits; U87-MG GRP78 promoter luciferase reporter, 16 h; Potency, µM, without a hit: at the top dose activation, usual class: activators; further: potency means the concentration at half of the fitted maximal effect; series mostly up to about 76 µM; % of control where 0% means no effect; nearly all actives have a fitted effect of over 35% in size
#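 ERSR induction read as luciferase luminescence (Bright-Glo, 10 min at room temperature) in stably transfected human U87-MG glioma cells exposed to compounds for 16 h, using GRP78 as sensor.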
# * marks the source's active call; other numbers are inactive results; u = inconclusive; x = no result given; [ ] = remark or other dose. In the library only some 3% were active in any assay of this set; here they are far more common. Unless noted, the call rests on the fitted dose curve; in most records, active means well fitted curve in the direction sought with a large enough effect; inconclusive means small, poorly fitted or top-dose-only effect, or another doubt; inactive means no such curve, though single readings can be large; an effect the other way counts as inactive or inconclusive.
SMILES,Nrf2 activator,DRD3 antagonist,D3 ag,Glioma ERSR ind
CCOC(=O)C1CCN(Cc2cc(Cl)c3ccccc3c2O)CC1,u,u,-8.0,28.2µM*
COc1ccc2c(C)cc(=O)oc2c1OCC(O)CN1CCOCC1 (configuration not stated),-1.1%,0.0,-17.5,-1.3%
CCOC(=O)c1ccc(NC(=O)COCc2cc(-c3ccc4c(c3)OCO4)on2)cc1,-1.1%,x,1.2,-2.3%
COc1ccc(-c2csc(NCc3ccco3)n2)cc1C,5.3%,0.0,-6.8,0.1%
O=C(NCCN1CCCCC1)c1cc(OCC(F)(F)F)ccc1OCC(F)(F)F,-0.5%,-53.0*,0.9,-0.4%
OC1OC[C@H](O)[C@@H](O)[C@H]1O (some centres not stated),x,x,x,-8.6%
COc1ccc(C(CNC(=O)c2cccc(NS(=O)(=O)c3ccc(Br)cc3)c2)N(C)C)cc1 (configuration not stated),5.8%,-78.5*,-28.8,-1.6%
Cc1ccc(-c2nc(=Nc3c(C)cc(C)cc3C)sn2-c2ccccc2)cc1,x,x,x,-2.7%
O=c1cc(-c2cccc(Br)c2)oc2cccc(O)c12,2µM*,44.4,14.9,0.8%
CC1CC(C)CN(C(=O)COC(=O)c2cncc(Br)c2)C1 (configuration not stated),-0.6%,-2.9,0.3,-3.5%
COc1cccc(O)c1CN1CCC2(CC1)c1ccccc1[C@@H](NC(=O)c1ccsc1)[C@@H]2OC,x,x,x,-4.5%
COc1ccc([N+](=O)[O-])cc1/C=N/NC(=O)CNC(=O)C(c1ccccc1)c1ccccc1,11.7%,0.0,-18.6,-4.5%
O=C(Cn1c(-c2cccs2)cc2cc(Cl)ccc21)N1CCN(c2ccccc2)CC1,2.5%,x,-1.8,-3.3%
O=C(/C=C/c1ccco1)Nc1ccc(S(=O)(=O)N2CCOCC2)cc1,11.2µM*,2.5,-1.6,1.4%
O=C(Nc1cc(Cl)cc(Cl)c1)N1CCCN(Cc2ccccc2)CC1,4.2%,-79.7*,-31.5,-0.2%
CCn1c2ccccc2c2cc(CN3CCOc4ccc(C(O)c5cccnc5)cc4C3)ccc21 (configuration not stated),x,x,x,-2.6%
S=C1SCN(Cc2ccccn2)CN1Cc1ccco1,14.4%,-62.5*,-19.5,-1.2%
CN(C)Cc1c(C(=O)Nc2ccccc2)[nH]c2ccccc12,14.7%,-57.3*,-45.2,5.1%
CCCC(=O)NC1=C(Cl)C(=O)c2ccccc2C1=O,-1.7%,-67.7*,-28.0,-13.9%
C=CCOc1ccccc1CNCCCN1CCOCC1,0.2%,-59.1*,-14.4,-0.7%
CCOc1ccccc1N1CCN(Cc2ccc(OC)c(OC)c2)CC1,-0.3%,-0.1,-5.5,-5.4%
CN(C)c1ccc(/C=C/c2ccc3cc(F)ccc3n2)cc1,x,x,x,-6.4%
O=C(COC(=O)c1ccc([N+](=O)[O-])o1)NCCCc1ccccc1,11.8%,-51.4*,3.6,-3.6%
CC(NC(=O)c1ccco1)c1nnc2n1CCN(Cc1ccc(N(C)C)cc1)CC2 (configuration not stated),x,x,x,-1.0%
COCC1CCCN(Cc2ccc3c(c2)CN(C(=O)c2cn4ccc(C)cc4n2)CCO3)C1 (configuration not stated),x,x,x,-3.3%
SMILES,Nrf2 activator,DRD3 antagonist,D3 ag,Glioma ERSR ind
CC(C)Cn1cnc2c(c(-c3ccccc3)c(-c3ccccc3)n2Cc2ccco2)c1=N,3.1%,-62.0*,-1.9,-14.7%
COC(=O)c1ccc(/C=N/NS(=O)(=O)c2cc(C)ccc2C)cc1,0.7%,-81.5*,-49.1,-4.2%
COc1ccccc1N1CCN(Cc2cccc(OC)c2OC)CC1,0.0%,-24.3,-5.2,-3.9%
O=C(COc1ccccc1C(=O)Nc1cccc([N+](=O)[O-])c1)Nc1ccc(Br)cc1,x,x,x,-3.7%
Cc1oc(-c2ccc(Cl)cc2)nc1CN1CCC(C(=O)N2CCc3ccccc3C2)CC1,2.6%,-69.7*,-11.6,1.0%
COc1cc(=O)n2c(c1C(=O)NC(C)c1ccco1)CCN(Cc1ccccc1Cl)CC2 (configuration not stated),x,x,x,-2.8%
C#CCNC(=O)C1=C[C@H](c2ccc(C(F)(F)F)cc2)[C@@H](CCCO)[C@H](OCC)O1,-0.9%,0.3,33.7*,0.3%
COc1ccc(Br)cc1/C(C)=N/NC1=NCCN1,4.8%,-52.0*,-20.2,-0.1%
COc1ccccc1NC(CC(=O)c1ccccc1)C(=O)OCC(=O)c1ccc(C)c(C)c1 (configuration not stated),12.6µM*,2.1,-13.3,-1.6%
COc1ccccc1CN1CCN(Cc2nc(-c3ccc(C)cc3)oc2C)CC1,3.0%,-16.6,-24.6,-1.7%
Oc1ccc(/C=N/NC(=S)Nc2cccnc2)c(O)c1O,3.8%,1.0,36.8*,-1.2%
CC(=O)c1c(C)oc2ccc(OCc3ccccc3)cc12,2.3%,-2.9,-2.6,6.4%
CN(C)c1ccc(/C=C/c2cccc3cc4ccccc4nc23)cc1,x,x,x,-9.3%
O=C(NCc1ccco1)c1c2c(nc3ccccc13)CCC2,10.4%,-59.1*,4.3,-3.6%
N#Cc1ccc(-n2nnc3ccccc3c2=O)c([N+](=O)[O-])c1,0.5%,-2.4,6.7,-3.8%
Cc1ccc(OCCCCN(C)Cc2ccccc2)c(Br)c1,6.9%,-54.6*,-15.8,3.7%
COC(=O)c1ccccc1NC(=O)c1ncoc1-c1ccco1,1.12µM*,x,-12.0,-3.0%
COc1ccc(C(CNC(=O)C(CCSC)NC(=O)c2ccccc2Cl)N2CCCCC2)cc1 (configuration not stated),0.1%,-59.1*,-22.6,-4.0%
CCn1c(SCC(=O)NCc2ccco2)nnc1-c1ccc(N(C)C)cc1,x,x,x,-4.7%
COc1ccc(C(=O)N2CCCC(c3nc(SCc4ccccn4)ncc3C)C2)cc1F (configuration not stated),x,x,x,-0.4%
CCOc1cccc2c1OC1(C)CC2NC(=O)N1c1cccc(F)c1 (configuration not stated),0.0%,-50.6*,4.6,-3.2%
Cc1ncnc2nc[nH]c12,x,x,x,-7.1%
CSc1ccc(/C=N/NC(=O)CN2CCN(Cc3ccc(Cl)cc3)CC2)cc1,-0.4%,u,-9.8,-2.3%
c1ccc(CN2CCN(Cc3nnc(-c4ccccc4)o3)CC2)cc1,5.2%,2.5,-1.6,-0.2%
Cc1ccc(O)c(N)c1,u,-105.3*,-63.3,7.7%
SMILES,Nrf2 activator,DRD3 antagonist,D3 ag,Glioma ERSR ind
Cc1ccc(OCc2ccc(C(=O)NCC3CCCO3)cc2)cc1C (configuration not stated),2.4%,-4.0,-3.1,0.5%
O=C(Nc1ccccc1-c1ccccc1)NC1CC2CCCC(C1)N2Cc1ccc(F)cc1 (configuration not stated),-0.6%,-101.4*,-8.3,-3.9%
COc1ccc(OC)c(C(Cc2ccnc3ccccc23)Cc2ccnc3ccccc23)c1,x,x,x,-4.2%
O=S(=O)(c1ccccc1)c1nc(-c2ccc(Cl)cc2)oc1NCCCN1CCOCC1,0.2%,u,-12.5,-1.3%
Cc1cccc(C(=O)NCC2CCCO2)c1 (configuration not stated),-0.1%,-53.7*,3.1,5.9%
C[C@]12C=CC(=O)C=C1[C@@H](F)C[C@@H]1[C@@H]2[C@@H](O)C[C@@]2(C)[C@H]1CC[C@]2(O)C(=O)CO,x,x,3.2,-3.7%
S=c1[nH]nc(-c2ccccn2)n1/N=C/c1ccc(Br)s1,4.4%,-55.6*,13.0,-0.5%
